Results filed as inconclusive are left out. Active and inactive are the calls of the source. Unless noted, calls come from the whole dose curve; as a rule, active = well fitted curve in the direction sought with a large enough effect in the repeat runs; inconclusive = weak or mixed curves; inactive = no such curve, though single readings can be large; an effect the other way counts as inactive or inconclusive.
Assays:
[1] = qHTS assay for small molecule agonists of the p53 signaling pathway (AID 651631; calls by dose curve; note: nearly all actives have a fitted effect of over 15% in size; note: potency is the fitted concentration of half-maximal effect; for activation: % is set by controls: 0 for no effect and ±100 for the full control effect)
In short: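 HCT-116 cells carrying a stable p53 response element–beta-lactamase reporter were plated, rested 5 h at 37 °C, then exposed to compound in DMSO for 16 h at 37 °C; reporter activity was read as FRET substrate fluorescence after 2 h at room temperature.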

[2] = target: Glucocorticoid receptor (Homo sapiens) (UniProt P04150); experiment: qHTS assay to identify small molecule antagonists of the glucocorticoid receptor (GR) signaling pathway (AID 720692; active = well fitted inhibition curve with a large enough effect in the signal ratio in the repeat runs, not every such curve was filed as active; the % refers to the signal ratio; note: potency is the fitted concentration of half-maximal effect)
Sequence of Glucocorticoid receptor (Homo sapiens) (P04150 whole entry, looked up): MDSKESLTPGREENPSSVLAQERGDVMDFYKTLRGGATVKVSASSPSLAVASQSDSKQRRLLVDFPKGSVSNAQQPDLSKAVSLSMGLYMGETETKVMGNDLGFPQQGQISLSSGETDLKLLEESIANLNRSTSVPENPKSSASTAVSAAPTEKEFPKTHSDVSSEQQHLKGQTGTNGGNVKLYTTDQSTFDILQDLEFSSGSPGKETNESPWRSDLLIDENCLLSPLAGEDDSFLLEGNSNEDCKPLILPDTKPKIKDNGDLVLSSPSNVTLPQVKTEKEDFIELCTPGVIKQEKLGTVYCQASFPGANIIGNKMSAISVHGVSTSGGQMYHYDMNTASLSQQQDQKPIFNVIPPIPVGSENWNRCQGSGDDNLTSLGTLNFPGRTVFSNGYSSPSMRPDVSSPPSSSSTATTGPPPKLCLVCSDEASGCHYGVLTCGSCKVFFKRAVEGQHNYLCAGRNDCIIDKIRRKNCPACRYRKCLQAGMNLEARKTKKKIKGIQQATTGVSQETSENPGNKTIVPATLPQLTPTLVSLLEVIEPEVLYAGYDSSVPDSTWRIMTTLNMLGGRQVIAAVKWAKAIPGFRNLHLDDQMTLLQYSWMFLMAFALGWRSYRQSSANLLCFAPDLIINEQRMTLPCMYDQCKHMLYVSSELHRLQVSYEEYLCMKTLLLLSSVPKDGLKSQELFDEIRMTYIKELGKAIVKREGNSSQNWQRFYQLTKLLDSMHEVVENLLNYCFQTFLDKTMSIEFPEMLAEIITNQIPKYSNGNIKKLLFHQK
In short: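 Dexamethasone (5 nM final) stimulated a stably integrated GRE-beta-lactamase reporter in HeLa cells during 18 h co-incubation with compounds; signal was quantified as fluorescence intensity of B/G FRET substrate after 2 h.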

[3] = target: Estrogen receptor (Homo sapiens) (UniProt P03372); experiment: qHTS assay to identify small molecule antagonists of the estrogen receptor alpha (ER-alpha) signaling pathway (AID 743069; active = well fitted curve in the direction sought with a large enough effect in the signal ratio in the repeat runs, not every such curve was filed as active; the % refers to the signal ratio; note: % is set by controls: 0 for no effect and ±100 for the full control effect)
Sequence of Estrogen receptor (Homo sapiens) (P03372 whole entry, looked up): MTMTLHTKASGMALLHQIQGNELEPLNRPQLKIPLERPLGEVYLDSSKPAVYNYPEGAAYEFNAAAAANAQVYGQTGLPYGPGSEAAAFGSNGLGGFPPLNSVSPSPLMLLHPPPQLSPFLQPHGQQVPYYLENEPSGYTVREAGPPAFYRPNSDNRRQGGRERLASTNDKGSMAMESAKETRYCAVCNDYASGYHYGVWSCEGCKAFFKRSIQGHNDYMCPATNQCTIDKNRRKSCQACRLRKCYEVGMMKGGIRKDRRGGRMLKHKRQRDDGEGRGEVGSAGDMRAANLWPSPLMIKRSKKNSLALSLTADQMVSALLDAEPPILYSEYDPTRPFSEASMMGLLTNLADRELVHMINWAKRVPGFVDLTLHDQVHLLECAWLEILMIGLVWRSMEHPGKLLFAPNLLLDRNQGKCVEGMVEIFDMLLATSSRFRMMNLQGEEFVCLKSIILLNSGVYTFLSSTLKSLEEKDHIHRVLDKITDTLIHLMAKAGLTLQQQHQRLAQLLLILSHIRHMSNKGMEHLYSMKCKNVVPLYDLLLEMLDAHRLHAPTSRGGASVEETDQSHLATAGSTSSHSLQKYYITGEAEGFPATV
In short: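 Estradiol-stimulated ER-alpha-UAS-bla HEK293 cells, 18 hr compound exposure at 37C. LiveBLAzer B/G substrate, 2 hr RT, fluorescence read.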

[4] = target: Nuclear receptor subfamily 1 group I member 2 (Rattus norvegicus) (UniProt Q9R1A7); experiment: Rat pregnane X receptor (rPXR) activation by small molecules, qHTS assay (AID 1346983); settings: rPXR luciferase reporter cells, One-Glo luminescence, 24 h; max activation: hits give high values; note: % is set by controls: 0 for no effect and ±100 for the full control effect; nearly all actives have a fitted effect of over 20% in size
Sequence of Nuclear receptor subfamily 1 group I member 2 (Rattus norvegicus) (Q9R1A7 whole entry, looked up): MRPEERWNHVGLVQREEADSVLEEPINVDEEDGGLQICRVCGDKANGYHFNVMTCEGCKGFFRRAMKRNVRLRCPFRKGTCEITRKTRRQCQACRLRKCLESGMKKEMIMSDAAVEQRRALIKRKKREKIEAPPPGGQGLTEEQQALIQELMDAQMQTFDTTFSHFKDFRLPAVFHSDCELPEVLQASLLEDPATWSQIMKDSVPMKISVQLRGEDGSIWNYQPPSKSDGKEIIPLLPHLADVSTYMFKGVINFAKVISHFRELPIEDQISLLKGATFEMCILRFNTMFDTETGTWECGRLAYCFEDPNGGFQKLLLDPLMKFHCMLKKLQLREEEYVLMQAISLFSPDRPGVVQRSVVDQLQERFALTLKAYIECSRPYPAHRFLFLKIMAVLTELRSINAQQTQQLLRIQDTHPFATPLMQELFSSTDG
In short: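 Cell-based rPXR luciferase reporter assay, 2,000 cells per well, rested 5hr at 37 C before compound addition in DMSO, then 24 hr at 37 C. One-Glo reagent was added and luminescence read after 30 min at room temperature.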

[5] = qHTS RealTime-Glo MT Cell Viability Assay in HEK293 cells - 0 hour (AID 1224880); note: top concentration of the series differs between compounds; % is set by controls: 0 for no effect and ±100 for the full control effect; nearly all actives have a fitted effect of over 45% in size
In short: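 Tox21 screen in HEK293 using RealTime-Glo MT chemistry, with cells and reagent co-dispensed. Luminescence proportional to viable cell number was captured at intervals during 40 h compound exposure at 37 C.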

[6] = qHTS assay to identify small molecule HDAC inhibitors (AID 1259364);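 note: wild-type HCT-116 cells with endogenous class I/II HDAC activity; top concentration of the series differs between compounds; % is set by controls: 0 for no effect and ±100 for the full control effect; nearly all actives have a fitted effect of over 45% in size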
In short: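 Relative class I and II HDAC activity is taken from the luminogenic signal in HCT-116 cells, with compound exposure 2 hr and reagent development 30 min at room temperature.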

[7] = qHTS assay to identify small molecule antagonists of the progesterone receptor (PR) signaling pathway - cell viability counter screen (AID 1346798); note: series mostly up to about 92 µM; % is set by controls: 0 for no effect and ±100 for the full control effect; nearly all actives have a fitted effect of over 50% in size
In short: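 PR-UAS-bla HEK293T cells in medium with 2% charcoal-stripped FBS were treated with compounds plus R5020 for 16 hr at 37C. Cell viability was then read by CellTiter-Glo luminescence after 30 min at room temperature in the same wells.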

[8] = target: Androgen receptor (Homo sapiens) (UniProt P10275); experiment: qHTS assay to identify small molecule antagonists of the androgen receptor (AR) signaling pathway using the MDA cell line (AID 743042; note: nearly all actives have a fitted effect of over 55% in size; note: potency is the fitted concentration of half-maximal effect)
Sequence of Androgen receptor (Homo sapiens) (P10275 whole entry, looked up): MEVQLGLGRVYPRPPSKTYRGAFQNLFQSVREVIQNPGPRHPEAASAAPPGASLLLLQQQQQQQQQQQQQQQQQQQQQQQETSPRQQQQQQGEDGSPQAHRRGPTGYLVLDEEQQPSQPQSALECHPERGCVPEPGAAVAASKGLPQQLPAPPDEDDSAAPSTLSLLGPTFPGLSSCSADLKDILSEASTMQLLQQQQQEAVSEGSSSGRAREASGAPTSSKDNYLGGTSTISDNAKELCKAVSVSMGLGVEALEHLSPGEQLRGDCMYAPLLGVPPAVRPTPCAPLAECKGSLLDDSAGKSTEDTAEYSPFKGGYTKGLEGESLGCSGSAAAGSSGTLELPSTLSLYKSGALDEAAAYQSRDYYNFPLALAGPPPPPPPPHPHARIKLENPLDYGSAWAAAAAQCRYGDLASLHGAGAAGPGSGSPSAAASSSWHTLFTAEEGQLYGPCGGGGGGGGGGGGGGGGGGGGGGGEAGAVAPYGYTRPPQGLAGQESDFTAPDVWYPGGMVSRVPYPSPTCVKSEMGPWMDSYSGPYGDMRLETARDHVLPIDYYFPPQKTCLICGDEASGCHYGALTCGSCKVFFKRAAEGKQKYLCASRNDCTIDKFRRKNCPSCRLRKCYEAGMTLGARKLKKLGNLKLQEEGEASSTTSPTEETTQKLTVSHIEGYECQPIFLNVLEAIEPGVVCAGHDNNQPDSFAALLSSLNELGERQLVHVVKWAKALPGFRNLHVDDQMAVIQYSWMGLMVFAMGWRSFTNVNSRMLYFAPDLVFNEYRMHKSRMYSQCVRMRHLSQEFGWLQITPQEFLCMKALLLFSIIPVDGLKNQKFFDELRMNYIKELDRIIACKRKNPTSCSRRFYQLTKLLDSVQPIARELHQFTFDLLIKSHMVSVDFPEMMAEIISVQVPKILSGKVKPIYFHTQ
In short: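 MDA-kb2 cells (human breast carcinoma, stably carrying an MMTV-luciferase reporter responsive to AR and GR) were plated at 3,000 cells/well and preincubated 5 hr at 37C, then given compound plus R1881 agonist for 16 h. ONE-Glo luminescence was read.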

[9] = qHTS assay to identify small molecule antagonists of the estrogen receptor alpha (ER-alpha) signaling pathway using the BG1 cell line in the presence of 0.1 nM 17-beta-estradiol - cell viability counter screen (AID 1259241); note: % is set by controls: 0 for no effect and ±100 for the full control effect; nearly all actives have a fitted effect of over 40% in size
In short: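 VM7Luc4E2 cells (endogenous ER-alpha, 4×ERE-luciferase), hormone-starved 5 days in charcoal-stripped FBS, were treated with compounds plus 0.1 nM 17beta-estradiol for 22 hr at 37C; viability read in same wells as CellTiter-Fluor live-cell protease fluorescence.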

[10] = qHTS assay to identify small molecule antagonists of the androgen receptor (AR) signaling pathway using the MDA cell line in the presence of 0.5 nM R1881 - cell viability counter screen (AID 1259242); note: % is set by controls: 0 for no effect and ±100 for the full control effect; nearly all actives have a fitted effect of over 45% in size
In short: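 R1881 at 0.5 nM final stimulated MDA-kb2 cells during 16 hr compound treatment at 37C. Cytotoxicity read: CellTiter-Fluor fluorescence after 30 min.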

[11] = target: Androgen receptor (Homo sapiens) (UniProt P10275); experiment: qHTS assay to identify small molecule antagonists of the androgen receptor (AR) signaling pathway (AID 743035; active = well fitted inhibition curve with a large enough effect in the signal ratio in the repeat runs, not every such curve was filed as active; the % refers to the signal ratio; note: % is set by controls: 0 for no effect and ±100 for the full control effect)
In short: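 Using qHTS, AR-UAS-bla GripTite HEK293 cells received compound, then R1881, and were cultured 16 h at 37C/5% CO2 before a 2 h room-temperature LiveBLAzer B/G FRET substrate step and fluorescence measurement.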

[12] = target: Androgen receptor (Homo sapiens) (UniProt P10275); experiment: qHTS assay to identify small molecule agonists of the androgen receptor (AR) signaling pathway (AID 743036; active = well fitted activation curve with a large enough effect in the signal ratio in the repeat runs, with a control signal flat, not every such curve was filed as active; the % refers to the signal ratio; note: potency is the fitted concentration of half-maximal effect; for activation: % is set by controls: 0 for no effect and ±100 for the full control effect)
In short: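 HEK293 cells stably carrying a UAS-driven beta-lactamase reporter (GeneBLAzer AR-UAS-bla-GripTite) were plated at 2,000 cells/well, rested 4 h at 37C, then exposed to compounds in DMSO for 16 h. LiveBLAzer B/G FRET substrate was added for 2 h at room temperature; fluorescence read.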

[13] = target: Estrogen receptor (Homo sapiens) (UniProt P03372); experiment: qHTS assay to identify small molecule antagonists of the estrogen receptor alpha (ER-alpha) signaling pathway using the BG1 cell line in the presence of 0.1 nM 17-beta-estradiol (AID 1259244); note: % is set by controls: 0 for no effect and ±100 for the full control effect; nearly all actives have a fitted effect of over 50% in size
In short: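 VM7Luc4E2; 4xERE-luciferase; 0.1 nM E2 final; 22 h co-incubation, 37C; ONE-Glo luminescence after 30 min at room temperature.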

[14] = target: Estrogen receptor (Homo sapiens) (UniProt P03372); experiment: qHTS assay to identify small molecule agonists of the estrogen receptor alpha (ER-alpha) signaling pathway in the presence of an antagonist (AID 1259383; calls by dose curve; note: top concentration of the series differs between compounds; % is set by controls: 0 for no effect and ±100 for the full control effect; nearly all actives have a fitted effect of over 15% in size)
In short: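 Using VM7Luc4E2 cells seeded 24hr before treatment, antagonist ICI-182,780 (10.0nM final) was added, followed by compounds at 15 concentrations. Plates incubated 22hr; ONE-Glo luminescence quantified reporter activity.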

[15] = target: Nuclear receptor subfamily 1 group I member 2 (Homo sapiens) (UniProt O75469); experiment: Human pregnane X receptor (PXR) small molecule agonists, qHTS assay (AID 1346982); note: % is set by controls: 0 for no effect and ±100 for the full control effect; nearly all actives have a fitted effect of over 35% in size
Sequence of Nuclear receptor subfamily 1 group I member 2 (Homo sapiens) (O75469 whole entry, looked up): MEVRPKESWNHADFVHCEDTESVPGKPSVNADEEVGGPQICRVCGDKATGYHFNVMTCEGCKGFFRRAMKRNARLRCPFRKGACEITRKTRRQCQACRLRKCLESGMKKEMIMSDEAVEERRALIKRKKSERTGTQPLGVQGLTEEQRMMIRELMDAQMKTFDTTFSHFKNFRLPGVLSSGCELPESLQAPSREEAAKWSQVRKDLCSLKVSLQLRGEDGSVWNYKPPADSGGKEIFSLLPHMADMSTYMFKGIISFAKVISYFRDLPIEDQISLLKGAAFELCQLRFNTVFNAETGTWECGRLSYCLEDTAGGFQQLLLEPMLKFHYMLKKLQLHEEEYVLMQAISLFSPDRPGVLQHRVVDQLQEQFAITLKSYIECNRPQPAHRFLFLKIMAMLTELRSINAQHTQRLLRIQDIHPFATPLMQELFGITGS
In short: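 We seeded PXR-Luc HepG2 cells in assay medium containing 5% charcoal-stripped FBS, added compounds 5 hr later, incubated 24 hr, and read luminescence with ONE-Glo reagent.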

[16] = target: Acetylcholinesterase (Homo sapiens) (UniProt P22303); experiment: Acetylcholinesterase (AChE) small molecule antagonists: colormetric cell-based qHTS assay (AID 1347395; calls by dose curve; note: % is set by controls: 0 for no effect and ±100 for the full control effect; nearly all actives have a fitted effect of over 30% in size)
Sequence of Acetylcholinesterase (Homo sapiens) (P22303 whole entry, looked up): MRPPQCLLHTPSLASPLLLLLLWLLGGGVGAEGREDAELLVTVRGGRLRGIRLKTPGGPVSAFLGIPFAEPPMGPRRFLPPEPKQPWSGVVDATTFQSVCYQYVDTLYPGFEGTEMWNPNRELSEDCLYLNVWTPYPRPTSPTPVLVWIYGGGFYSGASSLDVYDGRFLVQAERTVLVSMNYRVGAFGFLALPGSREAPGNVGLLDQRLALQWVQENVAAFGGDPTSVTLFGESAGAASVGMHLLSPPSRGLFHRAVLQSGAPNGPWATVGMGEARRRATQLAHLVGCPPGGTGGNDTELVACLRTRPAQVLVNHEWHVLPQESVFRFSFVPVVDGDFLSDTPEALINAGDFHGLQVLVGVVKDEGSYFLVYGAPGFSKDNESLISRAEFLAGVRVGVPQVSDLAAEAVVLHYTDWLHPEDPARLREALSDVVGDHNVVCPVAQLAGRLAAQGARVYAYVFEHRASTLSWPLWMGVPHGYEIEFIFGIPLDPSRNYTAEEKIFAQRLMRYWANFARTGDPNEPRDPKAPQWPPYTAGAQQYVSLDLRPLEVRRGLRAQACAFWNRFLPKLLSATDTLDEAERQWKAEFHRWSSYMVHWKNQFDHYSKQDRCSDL
In short: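 SH-SY5Y cells, plated overnight at 37 C, were exposed to compounds for 30 min at 37 C and 5% CO2. Acetylthiocholine plus DTNB was then added, and thiocholine from endogenous AChE was quantified colorimetrically after 90 min at 37 C.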

[17] = target: Acetylcholinesterase (Homo sapiens) (UniProt P22303); experiment: Acetylcholinesterase (AChE) small molecule antagonists: enzyme-based qHTS assay (AID 1347397; calls by dose curve; note: % is set by controls: 0 for no effect and ±100 for the full control effect; nearly all actives have a fitted effect of over 55% in size); settings: Potency: AChE enzyme activity inhibition; outcome: AChE enzyme activity inhibition
In short: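 Human recombinant acetylcholinesterase; substrate acetylthiocholine; thiocholine quantified with DTNB (colorimetric). Compound preincubation 30 min RT; reaction 10 min RT.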

[18] = target: Acetylcholinesterase (Homo sapiens) (UniProt P22303); experiment: Acetylcholinesterase (AChE) small molecule antagonists: fluorescence cell-based qHTS assay (AID 1347398; calls by dose curve; note: % is set by controls: 0 for no effect and ±100 for the full control effect; nearly all actives have a fitted effect of over 50% in size); settings: Potency: AChE activity; outcome: AChE activity
In short: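 Thiocholine generated from acetylthiocholine by SH-SY5Y cell AChE is detected with Thiolite Green (Ex/Em 490/520 nm) after 40 min at room temperature, following 30 min compound pretreatment at 37 C.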

[19] = target: Acetylcholinesterase (Homo sapiens) (UniProt P22303); experiment: Acetylcholinesterase (AChE) small molecule antagonists: enzyme-based qHTS assay with human liver microsomes (AID 1347399; calls by dose curve; note: % is set by controls: 0 for no effect and ±100 for the full control effect; nearly all actives have a fitted effect of over 60% in size); settings: Potency: qHTS inhibition; outcome: qHTS inhibition
In short: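 Recombinant human AChE (50 mU/mL in the enzyme mix) and human liver microsomes (0.25 mg/mL final) were preincubated with compound and NADPH (0.25 mg/mL final) for 30 min at 37 C. Acetylthiocholine/DTNB was then added; thiocholine was read colorimetrically after 10 min at room temperature.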

[20] = target: Androgen receptor (Homo sapiens) (UniProt P10275); experiment: qHTS assay to identify small molecule agonists of the androgen receptor (AR) signaling pathway using the MDA cell line (AID 743040; note: potency is the fitted concentration of half-maximal effect; nearly all actives have a fitted effect of over 20% in size)
In short: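 Luminescence from ONE-Glo, read after 30 min at room temperature, reflects MMTV-driven luciferase in MDA-kb2 cells (AR- and GR-responsive). Treatment lasted 16 h at 37C, 0% CO2.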

CCC1(CC)C(=O)NC(=O)N(C)C1=O
inactive: Potency [1] | Potency [2] | Potency [3] | max activation [4] -3.02%

Oc1c(Cl)cc(Cl)cc1Cl
inactive: outcome [5] | outcome [6] | Potency [7]

CCC1(C)CC(=O)NC(=O)C1
inactive: Potency [1] | Potency [2] | Potency [3] | max activation [4] 0.0054%

CC(=O)O[C@H]1CC[C@H]2[C@@H]3CCC4=CC(=O)CCC4=C3C=C[C@]12C
inactive: Potency [8] | max activation [4] -1.98%
active: Potency [2] 2.68 µM

CN(C)CCCCCCN(C)C
inactive: Potency [2] | Potency [9] | Potency [10]

C[C@]12CC[C@H](OS(=O)(=O)O)CC1=CC[C@@H]1[C@@H]2CC[C@]2(C)C(=O)CC[C@@H]12
inactive: Potency [1] | Potency [11] | Potency [8] | Potency [3] | max activation [4] -3.4%

CCCCCCCCCC(=O)O[C@H]1CC[C@H]2[C@@H]3CCC4=CC(=O)CC[C@]4(C)[C@H]3CC[C@]12C
inactive: Potency [3] | max activation [4] -1.38%

O=C1CN(O)C(c2ccccc2)=c2cc(Cl)ccc2=N1
inactive: Potency [1] | Potency [2] | Potency [11] | Potency [12] | Potency [8] | max activation [4] -6.23%

CCC(N)Cc1c[nH]c2ccccc12 (centres undefined)
inactive: Potency [1] | max activation [4] -0.551%

CNC(=O)OCC[N+](C)(C)C
inactive: Potency [2] | Potency [3] | max activation [4] 0.49%

C[C@]12CC[C@H]3[C@@H](CCC4=C(O)C(=O)CC[C@@H]43)[C@@H]1CC[C@@H]2OC(=O)CCC1CCCC1
inactive: Potency [1] | max activation [4] -2.22%

c1ccccc1
inactive: Potency [2] | Potency [3] | Potency [9] | Potency [10] | Potency [13] | outcome [14] | Potency [15] | Potency [16] | Potency [17] | Potency [18] | Potency [19]

C[C@]12C=CC(=O)C=C1CC[C@@H]1[C@@H]2CC[C@]2(C)OC(=O)CC[C@@H]12
inactive: Potency [1] | max activation [4] -1.12%

S=C(S)N1CCNCC1
inactive: Potency [2] | Potency [3] | max activation [4] -2.4%

O=c1[nH]cc(N(CCCl)CCCl)c(=O)[nH]1
inactive: Potency [3] | max activation [4] -3.28%
active: Potency [1] 21.1 µM

COC1=CC=C2[C@H]3Cc4ccc(OC)c5c4[C@@]2(CCN3C)[C@H]1O5
inactive: Potency [1] | Potency [2] | Potency [3] | max activation [4] -7.33%

CC(=O)OC1CN2CCC1CC2 (centres undefined)
inactive: Potency [2] | Potency [3] | max activation [4] -0.436%

Oc1ccc2c3c1O[C@H]1[C@@H](O)CC[C@@]4(O)[C@@H](C2)N(CC2CCC2)CC[C@]314
inactive: Potency [2] | Potency [8] | max activation [4] -0.605%

C=CCN(C1=NCCN1)c1c(Cl)cccc1Cl
inactive: Potency [1] | Potency [2] | Potency [3]

C[N+]1(C)CCCCC1COC(=O)C(O)(c1ccccc1)c1ccccc1 (centres undefined)
inactive: Potency [2] | Potency [11] | Potency [12] | Potency [8] | max activation [4] 2.59%

NCC[C@H](O)C(=O)N[C@@H]1C[C@H](N)[C@@H](O[C@H]2O[C@H](CN)[C@@H](O)[C@H](O)[C@H]2N)[C@H](O[C@@H]2O[C@H](CO)[C@@H](O)[C@H]2O)[C@H]1O
inactive: Potency [8] | max activation [4] -1.3%

C#CC(C)(O)CC (centres undefined)
inactive: Potency [2] | Potency [3] | max activation [4] -2.56%

C[C@H]1CC[C@]2(NC1)O[C@H]1C[C@H]3[C@@H]4CC[C@H]5C[C@@H](O[C@@H]6O[C@H](CO)[C@H](O[C@@H]7O[C@H](CO)[C@@H](O)[C@H](O[C@@H]8OC[C@@H](O)[C@H](O)[C@H]8O)[C@H]7O[C@@H]7O[C@H](CO)[C@@H](O)[C@H](O)[C@H]7O)[C@H](O)[C@H]6O)CC[C@]5(C)[C@H]4CC[C@]3(C)[C@H]1[C@@H]2C
active: Potency [8] 5.96 µM

CC(C)CCC(=O)O[C@H]1CC[C@H]2[C@@H]3CCC4=CC(=O)CC[C@]4(C)[C@H]3CC[C@]12C
active: Potency [2] 6.01 µM | Potency [12] 10.7 nM | Potency [20] 4.2 nM
inactive: Potency [11] | Potency [8] | max activation [4] 2.99%

O=C1OC2(c3cc(Br)c(O)cc3Oc3c2cc(Br)c(O)[c]3[Hg])c2ccccc21 (centres undefined)
inactive: Potency [1] | Potency [2] | Potency [3]

COc1ccc2c3c1O[C@H]1[C@@H](O)C=C[C@H]4[C@@H](C2)NCC[C@@]341
inactive: Potency [2] | Potency [3]

COC([CH2][Hg])CNC(=O)c1ccccc1OCC(=O)O (centres undefined)
inactive: Potency [2] | Potency [3] | max activation [4] 7.87%
